The results in this text go back to PubChem BioAssay.

Experiment [1] in a line: antimalarial activity against Dd2 strain (AID 2302;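 active = growth inhibition above 50% at the single 2 µM test dose, taken to imply half-maximal potency below 2 µM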;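 note: 0% = DMSO untreated growth and 100% = chloroquine plus artemisinin killed control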). The note with it: P. falciparum Dd2 in RBCs, LDH growth readout, 72 h; at 2 µM; active compounds read high.
Experiment [2] in a line: human hepatoma cell viability loss – ATP luminescence, cytotoxicity control for P. falciparum antimalarial project, primary screen (AID 2303;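 active = inhibition above 50%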;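 note: 0% = DMSO wells and 100% = digitonin-killed cells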). Conditions: HepG2 viability, 24-48 h, at 10 µM, active compounds read high.
Experiment [3] concerns the target L-lactate dehydrogenase (Plasmodium falciparum (isolate CDC / Honduras)) (UniProt Q27743). In words: PfLDH activity inhibition – cell lysate, 3D7 strain, counter-screen for P. falciparum growth inhibition project (AID 2304).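 Note: 0% = vehicle and 100% = reference inhibitor.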 Conditions: P. falciparum 3D7 crude extract, LDH APAD/NBT absorbance; at 2 µM; active compounds read high. In general terms: A counterscreen serves to expose hits that act by an unwanted route or on another target.

Experiment [4] in a line: inhibition of 3D7 malaria parasite growth – strain 3D7 (AID 2306).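 Note: 0% = DMSO wells and 100% = chloroquine plus artemisinin control wells.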 The note with it: P. falciparum 3D7 erythrocytic growth, LDH absorbance, 72 h; at 2 µM; active compounds read high.
Experiment [5] has as its target Calcium-dependent protein kinase 1 (Plasmodium falciparum (isolate 3D7)) (UniProt P62344). In words: PfCDPK1 kinase inhibitors, biochemical, TCAMS library (AID 1159585; cut-off not given, nearly all actives have IC50 up to about 0.98 µM;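 note: inhibitors leave more ATP so luminescence rises with inhibition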). The note with it: recombinant PfCDPK1, Kinase-Glo ATP depletion luminescence. For orientation: Kinase-Glo reads ATP consumption through a luciferase reaction.
Experiment [6] addresses Plasmodium falciparum protein kinase 6 (PK6, PF3D7_1337100) (UniProt Q8IDW1). Briefly: PfPK6 kinase inhibitors, biochemical, TCAMS library (AID 1159586). Conditions: recombinant PfPK6, Kinase-Glo ATP depletion luminescence.
For experiment [7], the target named is Protein kinase 7 (PK7), Plasmodium falciparum 3D7 (PF3D7_0213400) (UniProt Q7YTF7). Briefly: inhibition of Plasmodium PK7 catalytic activity – biochemical, TCAMS antimalarial set, Kinase-Glo luminescence (AID 1159587). Conditions: recombinant PfPK7, Kinase-Glo ATP depletion luminescence.
Experiment [8] addresses Calcium-dependent protein kinase 4 (Plasmodium falciparum (isolate 3D7)) (UniProt Q8IBS5). In words: PfCDPK4 kinase inhibitors, biochemical, TCAMS library (AID 1159588; cut-off not given, nearly all actives have IC50 up to about 0.91 µM). Conditions: recombinant PfCDPK4, Kinase-Glo ATP depletion luminescence.

Values without a mark were called inactive. For some of these results: Potency and affinity values are given separately. The source made the active and inactive calls. Unless noted, the rule behind the calls is not given here.

Chain of L-lactate dehydrogenase (Plasmodium falciparum (isolate CDC / Honduras)) (Q27743 whole entry, looked up): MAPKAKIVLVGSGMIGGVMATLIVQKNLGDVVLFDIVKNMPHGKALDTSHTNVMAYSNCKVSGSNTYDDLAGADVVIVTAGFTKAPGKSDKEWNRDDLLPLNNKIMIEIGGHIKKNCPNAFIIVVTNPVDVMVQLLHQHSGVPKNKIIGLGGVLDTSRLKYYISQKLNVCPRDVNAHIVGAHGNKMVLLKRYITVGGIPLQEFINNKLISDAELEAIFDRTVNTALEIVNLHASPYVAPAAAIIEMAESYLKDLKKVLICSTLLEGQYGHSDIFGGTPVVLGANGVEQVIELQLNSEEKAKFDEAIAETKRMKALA
Chain of Plasmodium falciparum protein kinase 6 (PK6, PF3D7_1337100) (Q8IDW1 1-305): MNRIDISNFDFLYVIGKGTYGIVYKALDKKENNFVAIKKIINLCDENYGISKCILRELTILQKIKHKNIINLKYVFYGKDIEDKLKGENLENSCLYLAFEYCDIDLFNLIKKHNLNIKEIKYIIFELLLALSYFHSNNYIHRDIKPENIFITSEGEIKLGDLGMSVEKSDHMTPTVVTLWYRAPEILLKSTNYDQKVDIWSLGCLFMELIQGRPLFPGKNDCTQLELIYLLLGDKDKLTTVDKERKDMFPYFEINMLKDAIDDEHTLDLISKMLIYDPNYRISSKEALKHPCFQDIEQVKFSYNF
Chain of Calcium-dependent protein kinase 1 (Plasmodium falciparum (isolate 3D7)) (P62344 whole entry, looked up): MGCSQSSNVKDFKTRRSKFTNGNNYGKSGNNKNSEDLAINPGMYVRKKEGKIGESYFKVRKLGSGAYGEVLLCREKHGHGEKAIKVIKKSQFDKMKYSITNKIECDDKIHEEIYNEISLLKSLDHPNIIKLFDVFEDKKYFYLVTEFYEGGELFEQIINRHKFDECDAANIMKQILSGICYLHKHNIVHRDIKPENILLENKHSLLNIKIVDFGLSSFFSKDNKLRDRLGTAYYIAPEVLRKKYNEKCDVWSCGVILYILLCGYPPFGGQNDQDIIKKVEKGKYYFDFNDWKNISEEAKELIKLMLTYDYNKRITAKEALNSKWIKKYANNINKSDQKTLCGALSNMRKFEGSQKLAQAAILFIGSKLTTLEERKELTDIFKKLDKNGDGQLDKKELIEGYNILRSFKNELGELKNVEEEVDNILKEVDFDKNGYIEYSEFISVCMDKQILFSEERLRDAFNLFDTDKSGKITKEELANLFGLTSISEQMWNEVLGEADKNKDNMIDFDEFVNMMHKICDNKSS
Chain of Calcium-dependent protein kinase 4 (Plasmodium falciparum (isolate 3D7)) (Q8IBS5 whole entry, looked up): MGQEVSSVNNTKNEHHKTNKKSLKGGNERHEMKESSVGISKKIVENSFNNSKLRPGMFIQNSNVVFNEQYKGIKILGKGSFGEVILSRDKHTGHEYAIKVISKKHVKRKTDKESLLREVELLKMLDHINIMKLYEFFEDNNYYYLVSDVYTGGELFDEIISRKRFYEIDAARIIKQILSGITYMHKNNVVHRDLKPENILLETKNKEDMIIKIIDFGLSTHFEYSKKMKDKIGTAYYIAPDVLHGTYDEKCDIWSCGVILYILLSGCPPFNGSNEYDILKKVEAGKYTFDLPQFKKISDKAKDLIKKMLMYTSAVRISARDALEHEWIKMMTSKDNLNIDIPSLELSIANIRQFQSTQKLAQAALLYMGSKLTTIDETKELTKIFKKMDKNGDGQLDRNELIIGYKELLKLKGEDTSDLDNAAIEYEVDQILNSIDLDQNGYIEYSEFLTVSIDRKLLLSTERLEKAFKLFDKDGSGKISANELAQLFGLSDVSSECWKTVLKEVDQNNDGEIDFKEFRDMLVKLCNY
Chain of Protein kinase 7 (PK7), Plasmodium falciparum 3D7 (PF3D7_0213400) (Q7YTF7 1-343): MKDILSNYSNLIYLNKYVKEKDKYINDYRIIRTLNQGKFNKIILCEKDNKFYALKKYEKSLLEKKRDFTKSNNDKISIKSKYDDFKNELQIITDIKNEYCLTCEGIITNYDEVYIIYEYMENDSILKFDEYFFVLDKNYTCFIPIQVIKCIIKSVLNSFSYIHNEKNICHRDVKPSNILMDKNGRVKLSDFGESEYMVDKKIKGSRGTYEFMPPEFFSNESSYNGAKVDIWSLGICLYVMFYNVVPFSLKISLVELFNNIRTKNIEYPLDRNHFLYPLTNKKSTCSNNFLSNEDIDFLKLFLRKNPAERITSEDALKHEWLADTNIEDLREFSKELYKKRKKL

One may read the inhibition as the drop in the measured response relative to a control, in per cent. For the molecule `CC(C)CNCc1cccc(-c2cccc(CN(CCCN3CCN(C)CC3)C(=O)/C=C/c3ccccc3)c2)c1`, the growth inhibition in experiment [1] is 88% (active); in experiment [4], 90% (active). Also, the inhibition was 44% in experiment [2] and 7% in experiment [3]. Further, the result in experiment [5], in experiment [6], in experiment [7] and in experiment [8] was inactive.
As for `Fc1ccc(OC2CN(c3nccc(NCc4ccccc4Cl)n3)C2)cc1`, the results for the growth inhibition in experiment [1] and in experiment [4] were 99% (active) and 98% (active), respectively. Also, the inhibition in experiment [2] is -2%; in experiment [3], 6%. The result in experiment [5], in experiment [6], in experiment [7] and in experiment [8] was inactive.
Turning to `CCN(CCS(C)(=O)=O)Cc1ccc(-c2ccc3ncnc(Nc4ccc(OCc5cccc(F)c5)c(Cl)c4)c3c2)o1`, the growth inhibition in experiment [1] was 63% (active); in experiment [4], 101% (active). The inhibition in experiment [2] is 5%; in experiment [3], -7%. Besides, the result in experiment [5], in experiment [6], in experiment [7] and in experiment [8] was inactive.
In the case of `NC(=NCc1ccccc1Cl)NCCc1c[nH]c2ccccc12`, the growth inhibition in experiment [1] is 45%; in experiment [4] it was 83% (active). For the same molecule, the values for the inhibition in experiment [2] and in experiment [3] were 16% and 2%, respectively. In addition, the result in experiment [5], in experiment [6], in experiment [7] and in experiment [8] was inactive.
On to `CCN(CC)CCN(Cc1ccc(-c2ccc(C(F)(F)F)cc2)cc1)C(=O)Cn1c(CCc2cccc(F)c2F)nc(=O)c2ccccc21`, for which the growth inhibition in experiment [1] was 60% (active); in experiment [4], 97% (active). The inhibition is 49% in experiment [2] and -3% in experiment [3]. Further, the result in experiment [5], in experiment [6], in experiment [7] and in experiment [8] was inactive.
With `Cc1nn(-c2ccnc3cc(Cl)ccc23)c(C)c1C(=O)NCc1cc(Cl)cc(Cl)c1`, the growth inhibition in experiment [1] was 53% (active); in experiment [4] it was 97% (active). For the same molecule, the inhibition is -10% in experiment [2] and -1% in experiment [3]. Moreover, the result in experiment [5], in experiment [6], in experiment [7] and in experiment [8] was inactive.
Regarding `Cc1ccc(NC(=S)N2CCCN(CCCCCNC(=O)/C=C/c3ccc(Cl)c(Cl)c3)CC2)cc1Cl`, the values for the growth inhibition in experiment [1] and in experiment [4] were 5% and 93% (active), respectively. Further, the inhibition was 14% in experiment [2] and 5% in experiment [3]. Further, the outcome in experiment [5], in experiment [6], in experiment [7] and in experiment [8] was inactive.
Take `CC(C)CCN1CCC(Oc2ccc(NC(=O)c3ccsc3)cc2Cl)CC1`: the results for the growth inhibition in experiment [1] and in experiment [4] were 81% (active) and 89% (active), respectively. For the same molecule, the inhibition in experiment [2] is 19%; in experiment [3], 0%. In addition, the result in experiment [5], in experiment [6], in experiment [7] and in experiment [8] was inactive.
Turning to `COc1ccc(CCN(C)CCCN2CCC(NC(=O)c3cccc4c(=O)c5ccccc5[nH]c34)CC2)cc1OC`, the growth inhibition in experiment [1] is 72% (active); in experiment [4], 99% (active). Besides, the inhibition in experiment [2] is 19%; in experiment [3] it was 2%. Further, the result in experiment [5], in experiment [6], in experiment [7] and in experiment [8] was inactive.
As to `Cc1cccc2nc(C(=O)Nc3nc(CN4CCC(C)CC4)cs3)cn12`, the growth inhibition in experiment [1] was 80% (active); in experiment [4], 94% (active). For the same molecule, the results for the inhibition in experiment [2] and in experiment [3] were -27% and 0%, respectively. Further, the result in experiment [5], in experiment [6], in experiment [7] and in experiment [8] was inactive.
As to `O=C(Nc1cccc(C(F)(F)F)c1)c1cccc(S(=O)(=O)NCC2CCCN(Cc3ccccc3)C2)c1` (stereo not given), the growth inhibition in experiment [1] is 3%; in experiment [4], 94% (active). Also, the inhibition is 17% in experiment [2] and 2% in experiment [3]. The result in experiment [5], in experiment [6], in experiment [7] and in experiment [8] was inactive.
As for `Cn1nccc1C(=O)NCCNCc1ccc(-c2cccc(-c3nc4ccc(C(F)(F)F)cc4[nH]3)c2)cc1`, the growth inhibition in experiment [1] is 99% (active); in experiment [4], 101% (active). In addition, the inhibition was 51% (active) in experiment [2] and -8% in experiment [3]. For the same molecule, the result in experiment [5], in experiment [6], in experiment [7] and in experiment [8] was inactive.
As for `Nc1nccc2ccc(-c3cccc4ncccc34)cc12`, the values for the growth inhibition in experiment [1] and in experiment [4] were 94% (active) and 98% (active), respectively. Moreover, the inhibition in experiment [2] was 40%; in experiment [3], -1%. Moreover, the result in experiment [5], in experiment [6], in experiment [7] and in experiment [8] was inactive.
For `O=C(/C=C/c1ccc(Cl)c(Cl)c1)NC1CCN(CCNC(=O)c2cccc(Cl)c2)CC1`, the growth inhibition in experiment [1] was 45%; in experiment [4], 103% (active). Moreover, the inhibition in experiment [2] was 22%; in experiment [3], 0%. Besides, the outcome in experiment [5], in experiment [6], in experiment [7] and in experiment [8] was inactive.
On to `COc1cccc(C(=O)NCc2cccs2)c1OCc1ccccc1`, for which the growth inhibition in experiment [1] was -1%; in experiment [4] it was 96% (active). Also, the inhibition was -12% in experiment [2] and 5% in experiment [3]. The outcome in experiment [5], in experiment [6], in experiment [7] and in experiment [8] was inactive.
As for `Cc1cccc(Nc2nccc(Nc3cccc(C(=O)NCCN4CCOCC4)c3)n2)c1`, the growth inhibition in experiment [1] was 11%; in experiment [4] it was 91% (active). Further, the inhibition in experiment [2] is 10%; in experiment [3] it was -2%. The result in experiment [5], in experiment [6], in experiment [7] and in experiment [8] was inactive.
For `COc1ccc2c(NN=Cc3ccccc3)cc(C)nc2c1`, the growth inhibition was 49% in experiment [1] and 100% (active) in experiment [4]. Besides, the inhibition in experiment [2] and in experiment [3] was -2% in each case. In addition, the outcome in experiment [5], in experiment [6], in experiment [7] and in experiment [8] was inactive.
Regarding `COc1ccc2nccc(N3CCC(SCCNCc4ccc5c(n4)NC(=O)CS5)C3)c2n1` (stereo not given), the growth inhibition is 100% (active) in experiment [1] and 95% (active) in experiment [4]. The results for the inhibition in experiment [2] and in experiment [3] were 34% and 2%, respectively. The result in experiment [5], in experiment [6], in experiment [7] and in experiment [8] was inactive.
With `CNCc1cccc(-c2ccc3ccnc(N)c3c2)c1`, the results for the growth inhibition in experiment [1] and in experiment [4] were 98% (active) and 101% (active), respectively. The inhibition in experiment [2] was 20%; in experiment [3] it was 3%. In addition, the outcome in experiment [5], in experiment [6], in experiment [7] and in experiment [8] was inactive.
On to `CCN(CC)CCCN(CCCN(CC)CC)c1cc(C)nc(Nc2ccc(Cl)cc2)n1`, for which the growth inhibition is 7% in experiment [1] and 101% (active) in experiment [4]. Also, the inhibition in experiment [2] is 11%; in experiment [3], 2%. Moreover, the result in experiment [5], in experiment [6], in experiment [7] and in experiment [8] was inactive.
